Data taken from article PMC7862700, “An all-to-all approach to the identification of sequence-specific readers for epigenetic DNA modifications on cytosine”.

Legend:
Assay in all cases: DAPPL (digital affinity profiling via proximity ligation, sequencing); 10 mM Tris-HCl pH 7.5, 50 mM NaCl, 1 mM DTT, 4% glycerol, room temperature, 30 min; GST-TFs on glutathione beads, 16-mer random dsDNA library, 0.1% formaldehyde crosslink after washing; high values mean tight binding
Conditions in all cases: protein: recombinant; tags: N-terminal GST; dsDNA, one strand shown
FEV = target: T1, FEV (Homo sapiens, UniProt Q99581 1-238)
T1 sequence: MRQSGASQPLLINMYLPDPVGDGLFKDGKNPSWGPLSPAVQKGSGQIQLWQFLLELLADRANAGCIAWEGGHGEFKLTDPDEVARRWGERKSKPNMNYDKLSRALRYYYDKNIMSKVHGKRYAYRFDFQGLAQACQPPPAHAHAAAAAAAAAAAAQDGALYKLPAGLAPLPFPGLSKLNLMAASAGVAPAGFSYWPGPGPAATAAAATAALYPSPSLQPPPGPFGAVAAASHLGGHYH
Method in brief: (§1)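 GST fusions of human transcription factors were expressed in yeast and captured with glutathione beads. Once given DNA barcodes and pooled alongside a tag-only sample, they were incubated for 30 min at room temperature with 200 nmole of a random double-stranded 16-mer DNA library in Tris/NaCl/DTT/glycerol buffer, then washed, crosslinked (0.1% formaldehyde), proximity-ligated, PCR-amplified and sequenced on an Illumina NextSeq500. The binding signal of each hexamer is its read frequency for a factor divided by its frequency for the tag-only sample.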

ETV5 = ETV5 (Homo sapiens, UniProt P41161 1-510)
Sequence of ETV5 (P41161 whole entry): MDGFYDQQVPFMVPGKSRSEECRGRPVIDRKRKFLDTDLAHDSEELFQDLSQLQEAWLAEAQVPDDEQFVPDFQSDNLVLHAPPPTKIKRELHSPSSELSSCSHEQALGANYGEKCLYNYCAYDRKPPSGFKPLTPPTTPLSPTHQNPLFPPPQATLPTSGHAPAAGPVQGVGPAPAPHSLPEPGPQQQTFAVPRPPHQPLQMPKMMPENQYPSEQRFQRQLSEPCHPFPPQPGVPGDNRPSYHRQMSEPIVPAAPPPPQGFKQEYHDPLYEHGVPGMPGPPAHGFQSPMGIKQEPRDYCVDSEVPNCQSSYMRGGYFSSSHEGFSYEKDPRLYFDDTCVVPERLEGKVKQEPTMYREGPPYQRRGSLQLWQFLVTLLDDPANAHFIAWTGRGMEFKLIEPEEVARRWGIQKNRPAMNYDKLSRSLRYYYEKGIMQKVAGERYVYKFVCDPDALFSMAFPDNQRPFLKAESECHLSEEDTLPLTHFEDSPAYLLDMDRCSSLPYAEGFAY
Method in brief: as §1

SPIC = target: T2, SPIC (Homo sapiens, UniProt Q8N5J4 1-248)
T2 sequence: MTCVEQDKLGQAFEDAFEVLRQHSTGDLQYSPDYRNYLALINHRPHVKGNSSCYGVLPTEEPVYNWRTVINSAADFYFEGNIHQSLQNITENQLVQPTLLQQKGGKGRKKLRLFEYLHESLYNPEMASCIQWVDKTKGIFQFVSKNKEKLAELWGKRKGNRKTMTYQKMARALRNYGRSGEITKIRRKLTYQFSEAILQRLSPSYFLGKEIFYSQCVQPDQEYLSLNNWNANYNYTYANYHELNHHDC
Method in brief: as §1

ELF4 = ELF4 (Homo sapiens, UniProt Q99607 1-663)
Sequence of ELF4 (Q99607 whole entry): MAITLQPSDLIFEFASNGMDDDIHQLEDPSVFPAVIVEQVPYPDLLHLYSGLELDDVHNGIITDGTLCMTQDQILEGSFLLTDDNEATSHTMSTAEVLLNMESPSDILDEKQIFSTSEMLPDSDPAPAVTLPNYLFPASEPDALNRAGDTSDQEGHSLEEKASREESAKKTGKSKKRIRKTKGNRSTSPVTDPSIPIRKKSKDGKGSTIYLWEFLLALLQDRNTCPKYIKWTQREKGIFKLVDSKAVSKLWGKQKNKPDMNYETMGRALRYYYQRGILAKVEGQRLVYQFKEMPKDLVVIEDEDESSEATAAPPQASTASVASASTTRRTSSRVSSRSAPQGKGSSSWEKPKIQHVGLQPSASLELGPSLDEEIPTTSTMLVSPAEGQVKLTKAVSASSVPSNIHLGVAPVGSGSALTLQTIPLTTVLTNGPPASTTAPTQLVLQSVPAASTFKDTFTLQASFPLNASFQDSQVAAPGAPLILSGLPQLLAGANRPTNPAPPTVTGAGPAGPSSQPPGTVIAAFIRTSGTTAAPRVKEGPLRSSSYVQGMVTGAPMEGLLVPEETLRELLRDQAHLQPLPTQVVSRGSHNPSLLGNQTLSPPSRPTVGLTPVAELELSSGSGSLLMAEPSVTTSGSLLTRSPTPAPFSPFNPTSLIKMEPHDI
Method in brief: as §1

ELK4 = target: T3, ELK4 (Homo sapiens, UniProt P28324-2 1-405)
T3 sequence: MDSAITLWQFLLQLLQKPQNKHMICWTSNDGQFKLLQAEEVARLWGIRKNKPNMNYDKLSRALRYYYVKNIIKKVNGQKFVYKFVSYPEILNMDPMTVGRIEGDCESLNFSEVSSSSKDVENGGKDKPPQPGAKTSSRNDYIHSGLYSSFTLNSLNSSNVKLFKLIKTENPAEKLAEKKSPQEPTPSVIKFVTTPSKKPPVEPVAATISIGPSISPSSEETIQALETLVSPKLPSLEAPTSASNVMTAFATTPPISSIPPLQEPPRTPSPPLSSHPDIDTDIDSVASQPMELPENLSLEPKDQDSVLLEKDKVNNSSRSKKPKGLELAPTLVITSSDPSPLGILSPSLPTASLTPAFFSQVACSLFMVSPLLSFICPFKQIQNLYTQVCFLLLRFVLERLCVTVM
Method in brief: as §1

ETV2 = target: T4, ETV2 (Homo sapiens, UniProt O00321 1-342)
T4 sequence: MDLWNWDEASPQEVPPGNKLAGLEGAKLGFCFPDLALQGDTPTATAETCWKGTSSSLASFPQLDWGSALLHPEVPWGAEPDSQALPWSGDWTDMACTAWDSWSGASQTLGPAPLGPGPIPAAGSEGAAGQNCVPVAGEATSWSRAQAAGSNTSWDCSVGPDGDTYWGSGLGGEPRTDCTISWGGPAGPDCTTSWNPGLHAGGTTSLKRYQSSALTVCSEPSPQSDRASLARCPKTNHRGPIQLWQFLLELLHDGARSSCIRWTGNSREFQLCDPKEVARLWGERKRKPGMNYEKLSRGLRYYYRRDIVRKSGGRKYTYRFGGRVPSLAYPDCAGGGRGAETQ
Method in brief: as §1

ELF3 = target: T5, ELF3 (Homo sapiens, UniProt P78545 1-371)
T5 sequence: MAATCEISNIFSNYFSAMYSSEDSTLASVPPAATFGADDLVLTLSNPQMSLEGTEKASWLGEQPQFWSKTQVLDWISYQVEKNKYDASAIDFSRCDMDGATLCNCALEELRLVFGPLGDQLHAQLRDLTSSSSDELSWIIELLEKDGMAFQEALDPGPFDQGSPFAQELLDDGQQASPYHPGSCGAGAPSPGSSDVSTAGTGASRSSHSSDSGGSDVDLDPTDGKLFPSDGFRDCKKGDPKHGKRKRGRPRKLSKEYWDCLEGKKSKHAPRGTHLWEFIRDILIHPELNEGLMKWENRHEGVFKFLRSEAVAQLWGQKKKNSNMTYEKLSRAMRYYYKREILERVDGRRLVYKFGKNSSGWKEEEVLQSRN
Method in brief: as §1

ETV1 = ETV1 (Homo sapiens, UniProt P50549 1-477)
Sequence of ETV1 (P50549 whole entry): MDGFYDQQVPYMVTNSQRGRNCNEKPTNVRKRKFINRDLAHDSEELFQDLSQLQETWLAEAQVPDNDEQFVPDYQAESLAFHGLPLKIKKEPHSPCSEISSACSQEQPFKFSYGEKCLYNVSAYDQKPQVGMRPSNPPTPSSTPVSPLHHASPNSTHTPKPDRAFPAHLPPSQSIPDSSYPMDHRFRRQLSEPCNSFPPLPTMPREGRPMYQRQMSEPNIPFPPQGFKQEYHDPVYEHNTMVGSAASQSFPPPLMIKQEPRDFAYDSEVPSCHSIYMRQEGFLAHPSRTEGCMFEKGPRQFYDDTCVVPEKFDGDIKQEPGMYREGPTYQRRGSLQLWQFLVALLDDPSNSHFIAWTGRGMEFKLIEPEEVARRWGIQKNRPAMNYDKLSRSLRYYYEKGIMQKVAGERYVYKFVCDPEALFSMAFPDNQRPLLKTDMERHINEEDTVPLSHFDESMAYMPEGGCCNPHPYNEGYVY
Method in brief: as §1

ERF = target: T6, ERF (Homo sapiens, UniProt P50548 1-548)
T6 sequence: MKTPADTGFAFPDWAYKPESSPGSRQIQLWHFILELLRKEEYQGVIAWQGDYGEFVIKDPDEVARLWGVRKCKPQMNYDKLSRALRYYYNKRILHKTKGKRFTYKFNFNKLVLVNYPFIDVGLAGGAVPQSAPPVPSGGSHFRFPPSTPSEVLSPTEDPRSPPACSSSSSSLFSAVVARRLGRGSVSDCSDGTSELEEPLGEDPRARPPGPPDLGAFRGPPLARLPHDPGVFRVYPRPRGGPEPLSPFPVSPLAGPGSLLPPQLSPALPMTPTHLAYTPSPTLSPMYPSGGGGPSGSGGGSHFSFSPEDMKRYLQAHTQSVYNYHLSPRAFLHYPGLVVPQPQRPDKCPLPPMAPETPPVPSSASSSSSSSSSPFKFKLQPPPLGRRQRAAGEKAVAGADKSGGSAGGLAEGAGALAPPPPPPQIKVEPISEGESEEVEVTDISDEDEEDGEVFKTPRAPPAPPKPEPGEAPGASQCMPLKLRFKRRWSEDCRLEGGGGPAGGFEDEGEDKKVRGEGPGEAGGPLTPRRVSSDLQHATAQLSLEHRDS
Method in brief: as §1

ETV3L = target: T7, ETV3L (Homo sapiens, UniProt Q6ZN32 1-361)
T7 sequence: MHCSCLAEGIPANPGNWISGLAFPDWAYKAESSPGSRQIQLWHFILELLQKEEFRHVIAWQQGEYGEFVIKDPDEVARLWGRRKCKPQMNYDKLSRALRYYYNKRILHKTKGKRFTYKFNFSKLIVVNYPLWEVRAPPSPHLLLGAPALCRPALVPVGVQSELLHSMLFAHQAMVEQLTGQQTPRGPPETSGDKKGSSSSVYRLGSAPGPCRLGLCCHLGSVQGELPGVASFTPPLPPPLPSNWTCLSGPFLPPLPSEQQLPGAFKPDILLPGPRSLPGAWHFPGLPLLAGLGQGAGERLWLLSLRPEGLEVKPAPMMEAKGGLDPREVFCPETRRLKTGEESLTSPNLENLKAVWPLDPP
Method in brief: as §1

ETS2 = target: T8, ETS2 (Homo sapiens, UniProt P15036 1-469)
T8 sequence: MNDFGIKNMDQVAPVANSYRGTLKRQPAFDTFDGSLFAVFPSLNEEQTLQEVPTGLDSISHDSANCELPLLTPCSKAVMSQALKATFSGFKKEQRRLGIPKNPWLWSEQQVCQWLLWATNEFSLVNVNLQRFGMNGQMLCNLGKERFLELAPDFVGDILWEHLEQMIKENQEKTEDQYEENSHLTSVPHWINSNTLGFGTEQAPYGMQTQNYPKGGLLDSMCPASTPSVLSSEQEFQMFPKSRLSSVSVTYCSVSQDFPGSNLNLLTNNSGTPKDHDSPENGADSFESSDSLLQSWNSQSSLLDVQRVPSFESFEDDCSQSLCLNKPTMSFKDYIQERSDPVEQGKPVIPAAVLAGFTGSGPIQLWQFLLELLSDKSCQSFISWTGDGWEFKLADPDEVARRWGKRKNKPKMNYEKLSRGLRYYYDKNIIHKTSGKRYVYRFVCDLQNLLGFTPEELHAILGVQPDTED
Method in brief: as §1

SPDEF = target: T9, SPDEF (Homo sapiens, UniProt O95238 1-335)
T9 sequence: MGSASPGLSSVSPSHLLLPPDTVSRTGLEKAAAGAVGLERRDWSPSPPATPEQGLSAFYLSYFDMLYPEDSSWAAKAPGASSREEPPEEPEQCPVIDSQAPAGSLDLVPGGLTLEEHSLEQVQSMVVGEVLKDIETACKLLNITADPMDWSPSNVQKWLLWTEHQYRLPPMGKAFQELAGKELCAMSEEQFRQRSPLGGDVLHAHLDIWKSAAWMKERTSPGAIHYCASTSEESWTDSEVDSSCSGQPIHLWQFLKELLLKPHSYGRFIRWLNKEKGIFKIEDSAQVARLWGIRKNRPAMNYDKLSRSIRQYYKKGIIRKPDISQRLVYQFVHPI
Method in brief: as §1

ETV7 = target: T10, ETV7 (Homo sapiens, UniProt Q9Y603 1-341)
T10 sequence: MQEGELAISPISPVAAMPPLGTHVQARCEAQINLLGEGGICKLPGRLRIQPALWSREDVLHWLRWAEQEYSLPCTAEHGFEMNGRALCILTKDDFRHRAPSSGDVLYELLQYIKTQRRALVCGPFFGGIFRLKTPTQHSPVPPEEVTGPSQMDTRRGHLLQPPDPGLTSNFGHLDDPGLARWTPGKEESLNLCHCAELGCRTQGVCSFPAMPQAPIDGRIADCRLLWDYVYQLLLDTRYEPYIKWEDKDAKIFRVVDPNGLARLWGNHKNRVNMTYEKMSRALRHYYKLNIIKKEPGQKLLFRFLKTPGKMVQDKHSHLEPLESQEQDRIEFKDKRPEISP
Method in brief: as §1

ELF5 = target: T11, ELF5 (Homo sapiens, UniProt Q9UKW6-2 1-255)
T11 sequence: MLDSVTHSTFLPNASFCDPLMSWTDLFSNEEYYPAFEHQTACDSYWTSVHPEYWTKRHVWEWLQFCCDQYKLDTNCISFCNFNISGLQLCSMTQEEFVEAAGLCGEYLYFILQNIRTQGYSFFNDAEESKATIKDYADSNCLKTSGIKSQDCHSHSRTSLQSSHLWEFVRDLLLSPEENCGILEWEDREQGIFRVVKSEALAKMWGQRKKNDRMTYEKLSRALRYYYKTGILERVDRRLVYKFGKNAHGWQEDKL
Method in brief: as §1

ETV3 = target: T12, ETV3 (Homo sapiens, UniProt P41162-2 1-143)
T12 sequence: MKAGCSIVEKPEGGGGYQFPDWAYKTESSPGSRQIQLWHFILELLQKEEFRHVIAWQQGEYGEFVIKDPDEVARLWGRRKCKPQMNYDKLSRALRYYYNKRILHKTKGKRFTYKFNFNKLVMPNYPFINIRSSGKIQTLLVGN
Method in brief: as §1

ETV6 = ETV6 (Homo sapiens, UniProt P41212 1-452)
Sequence of ETV6 (P41212 whole entry): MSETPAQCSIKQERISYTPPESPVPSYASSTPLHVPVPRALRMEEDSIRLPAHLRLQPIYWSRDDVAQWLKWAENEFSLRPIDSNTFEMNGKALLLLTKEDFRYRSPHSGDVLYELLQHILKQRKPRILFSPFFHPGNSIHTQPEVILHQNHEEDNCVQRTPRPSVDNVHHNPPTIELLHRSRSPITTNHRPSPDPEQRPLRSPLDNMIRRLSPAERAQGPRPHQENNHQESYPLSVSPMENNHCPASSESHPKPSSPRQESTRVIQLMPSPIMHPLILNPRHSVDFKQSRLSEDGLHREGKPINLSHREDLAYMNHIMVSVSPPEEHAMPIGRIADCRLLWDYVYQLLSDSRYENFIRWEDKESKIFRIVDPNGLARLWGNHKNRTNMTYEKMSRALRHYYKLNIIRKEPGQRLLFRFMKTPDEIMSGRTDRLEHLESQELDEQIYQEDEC
Method in brief: as §1

Sequence	binding signal (FEV)	binding signal (ETV5)	binding signal (SPIC)	binding signal (ELF4)	binding signal (ELK4)	binding signal (ETV2)	binding signal (ELF3)	binding signal (ETV1)	binding signal (ERF)	binding signal (ETV3L)	binding signal (ETS2)	binding signal (SPDEF)	binding signal (ETV7)	binding signal (ELF5)	binding signal (ETV3)	binding signal (ETV6)
TGGACA	1.1 fold enrichment (6-mer frequency, TF over GST control)	1.08 fold enrichment (6-mer frequency, TF over GST control)	1.05 fold enrichment (6-mer frequency, TF over GST control)	1.13 fold enrichment (6-mer frequency, TF over GST control)	1.03 fold enrichment (6-mer frequency, TF over GST control)	1.03 fold enrichment (6-mer frequency, TF over GST control)	1.15 fold enrichment (6-mer frequency, TF over GST control)	1.03 fold enrichment (6-mer frequency, TF over GST control)	1.08 fold enrichment (6-mer frequency, TF over GST control)	1.06 fold enrichment (6-mer frequency, TF over GST control)	1.12 fold enrichment (6-mer frequency, TF over GST control)	1.04 fold enrichment (6-mer frequency, TF over GST control)	1.06 fold enrichment (6-mer frequency, TF over GST control)	1.02 fold enrichment (6-mer frequency, TF over GST control)	1.06 fold enrichment (6-mer frequency, TF over GST control)	1.09 fold enrichment (6-mer frequency, TF over GST control)
GATGCA	1.12 fold enrichment (6-mer frequency, TF over GST control)	1.13 fold enrichment (6-mer frequency, TF over GST control)	1.17 fold enrichment (6-mer frequency, TF over GST control)	1.23 fold enrichment (6-mer frequency, TF over GST control)	1.19 fold enrichment (6-mer frequency, TF over GST control)	1 fold enrichment (6-mer frequency, TF over GST control)	1.16 fold enrichment (6-mer frequency, TF over GST control)	1.04 fold enrichment (6-mer frequency, TF over GST control)	1.2 fold enrichment (6-mer frequency, TF over GST control)	1.14 fold enrichment (6-mer frequency, TF over GST control)	1.16 fold enrichment (6-mer frequency, TF over GST control)	1.47 fold enrichment (6-mer frequency, TF over GST control)	1.04 fold enrichment (6-mer frequency, TF over GST control)	1.1 fold enrichment (6-mer frequency, TF over GST control)	1.16 fold enrichment (6-mer frequency, TF over GST control)	1.02 fold enrichment (6-mer frequency, TF over GST control)
CAAACT	1.17 fold enrichment (6-mer frequency, TF over GST control)	1.16 fold enrichment (6-mer frequency, TF over GST control)	1.14 fold enrichment (6-mer frequency, TF over GST control)	1.17 fold enrichment (6-mer frequency, TF over GST control)	1.15 fold enrichment (6-mer frequency, TF over GST control)	1.21 fold enrichment (6-mer frequency, TF over GST control)	1.06 fold enrichment (6-mer frequency, TF over GST control)	1.28 fold enrichment (6-mer frequency, TF over GST control)	1.23 fold enrichment (6-mer frequency, TF over GST control)	1.14 fold enrichment (6-mer frequency, TF over GST control)	1.21 fold enrichment (6-mer frequency, TF over GST control)	1.16 fold enrichment (6-mer frequency, TF over GST control)	1.15 fold enrichment (6-mer frequency, TF over GST control)	1.18 fold enrichment (6-mer frequency, TF over GST control)	1.13 fold enrichment (6-mer frequency, TF over GST control)	1.21 fold enrichment (6-mer frequency, TF over GST control)
